# PubChem BioAssay (NCATS)
# Where “and” joins values, the source holds several entries; their conditions need not be identical. Equal values may be shown once. Results filed as inconclusive are left out. Calls of active or inactive are those of the source. The call rests on the fitted dose curve; in most records, active means well fitted activation curve with a large enough effect; inconclusive means small, poorly fitted or top-dose-only effect; inactive means no such curve, though single readings can be large or run the other way.
# Biological target: Cellular tumor antigen p53 (Homo sapiens) (UniProt P04637)
# Assay: Primary qHTS for small molecule compounds that upregulate eGFP-tagged delta133p53alpha (in N-terminal) cells. (AID 2060322); further: nearly all actives have a fitted effect of over 75% in size;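 on activation: cells pre-induced with doxycycline then dosed without doxycycline; series mostly up to about 56 µM; 0% = DMSO vehicle and 100% = reference activator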
# Conditions: NCI-H358 eGFP-delta133p53alpha fluorescence, 24 h; activation: stronger effect = higher value
# Method in brief: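 NCI-H358 cells pre-induced 24 h with 10 ng/ml doxycycline for eGFP-delta133p53alpha, plated dox-free and exposed 24 h at 37C to titrated compounds. Fixed, Hoechst-stained; gated GFP peak intensity by laser scanning cytometry, normalized to DMSO (0%) and 57.5 uM 5-azacytidine (100%).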
# Potency means the concentration at half of the fitted maximal effect.
# Chain of Cellular tumor antigen p53 (Homo sapiens) (P04637 whole entry, looked up): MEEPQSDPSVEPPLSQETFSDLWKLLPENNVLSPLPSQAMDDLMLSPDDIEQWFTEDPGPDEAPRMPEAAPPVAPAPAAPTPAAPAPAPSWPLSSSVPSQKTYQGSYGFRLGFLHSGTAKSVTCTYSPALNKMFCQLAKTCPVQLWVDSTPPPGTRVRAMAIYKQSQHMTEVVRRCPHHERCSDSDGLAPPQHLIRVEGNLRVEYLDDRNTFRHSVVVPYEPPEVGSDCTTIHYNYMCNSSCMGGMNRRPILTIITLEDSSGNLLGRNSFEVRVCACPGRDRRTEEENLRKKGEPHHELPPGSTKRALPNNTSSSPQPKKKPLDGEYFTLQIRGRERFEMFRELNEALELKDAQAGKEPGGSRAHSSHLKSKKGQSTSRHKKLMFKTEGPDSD
SMILES,activation,Potency
CC(C)N1[N]C(=C2C=c3cc(O)ccc3=N2)c2c(N)ncnc21,11.7% (inactive),
Nc1cccc(-c2csc(NC(=O)CCCCCCC(=O)NO)n2)c1,139% (inactive),
CC1(COc2ccc(CC3SC(=O)NC3=O)cc2)CCCCC1 (stereo not drawn),-3.95% (inactive),
CCC(C=C[C@@H]1OC(=O)C=C[C@H]1C)=C[C@H](C)CC=CC(C)=C[C@@H](C)C(=O)[C@@H](C)[C@H](O)[C@@H](C)CC(C)=CC(=O)O,,287 nM (active)
COc1cc(-c2ccc(=O)[nH]n2)ccc1OC(F)F,2.51% (inactive),
COc1ccc([C@@H]2CC(=O)c3c(O)cc(O[C@@H]4O[C@H](CO[C@@H]5O[C@@H](C)[C@H](O)[C@@H](O)[C@@H]5O)[C@@H](O)[C@H](O)[C@@H]4O)cc3O2)cc1O,4.43% (inactive) and 6.54% (inactive),
Nc1c2ccccc2nc2ccccc12,-7.34% (inactive),
Cc1c(C)n(CCN(C)C)c2ccc(C(=O)OCCN(C)C)cc12,-11.9% (inactive),
Cc1c(I)c(=O)n(-c2ccccc2)n1C,-10.7% (inactive),
O=C(O)C[C@H](O)C[C@H](O)C=Cc1c(C2CC2)nc2ccccc2c1-c1ccc(F)cc1,-5.06% (inactive),
O=c1[nH]c(=O)n([C@H]2C[C@@H](O)[C@@H](CO)O2)cc1I,6.89% (inactive),
CCn1cc(C(=O)O)c(=O)c2cc(F)c(N3CCNCC3)nc21,-2.51% (inactive) and 26.4% (inactive),
Cc1c(C(C)C)c(=O)n(-c2ccccc2)n1C,-13.4% (inactive),
